In the supplement of paper PMC10941209:
A number with no mark means an inactive call.

System: Toxoplasma gondii RH 2F1 tachyzoites (intracellular in HFF)
Experiment: parasite survival relative to DMSO control; higher = less antiparasitic activity, active = 20 or less
Details: 1 µM; 72 h
Outline: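 Toxoplasma gondii RH-2F1 tachyzoites expressing β-galactosidase (5 × 10^3 per well) were used to infect HFF cells at 5 × 10^3 cells/well in 96-well plates for 3 h in D2 medium. Cells then received compound at 1 μM for 72 h at 37°C in 5% CO2, were lysed for 15 min, and were given CPRG, with absorbance at 570 nm read after 30 min. Survival denotes this signal as a percentage of DMSO-treated infected controls. Each value reflects 2 or more biological replicates.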

Structure (SMILES)	parasite survival
CNc1nc(=O)[nH]cc1F	60.5%
CCCCCOc1ccc(/C=C2\Oc3c(ccc(O)c3O)C2=O)c(O)c1	48.2%
COc1cc(Cc2cc(N)nc(N)n2)cc(OC)c1OC	31%
CN1C(=O)C(c2ccccc2)C(=O)N(c2ccccc2)c2cc(C(F)(F)F)ccc21 (stereo unspecified)	79.5%
O=S(=O)(Nc1ccc(-n2cccc2)cc1)c1ccc(Cl)c(Cl)c1	58.1%
Clc1ccc(Cn2c(CN3CCCC3)nc3ccccc32)cc1	42.2%
O=C(NC1CCCc2c1[nH]c1ccc(Cl)cc21)c1ccccn1 (stereo unspecified)	63.8%
CS(=O)(=O)c1ccc(Oc2ccc(Cl)cc2)cc1	54.5%
NC[C@H]1O[C@H](O[C@H]2[C@H](O)[C@@H](O[C@H]3O[C@H](CO)[C@@H](O)[C@H](N)[C@H]3O)[C@H](N)C[C@@H]2N)[C@H](N)C[C@@H]1O	48.9%
CCc1nc2ccccn2c1C(=O)NCc1ccccc1	79.5%
Nc1cnn(C2OC(CO)C(O)C2O)c(=O)n1 (stereo unspecified)	76.2%
C[C@H](c1cccc2ccccc12)N(C)Cc1ccccc1	44.4%
C[C@H]1CC[C@@]2(O)C(C)(C)[C@@H]3CC[C@@]2(C)[C@H]1C3	55.5%
O=S(=O)(Nc1cccc2cccnc12)c1ccccc1	24.5%
COc1ccc(-n2cnc3cc(NCc4ccco4)ccc32)cc1	35%
CN(C)[C@@H]1C(=O)C(C(N)=O)=C(O)[C@@]2(O)C(=O)C3=C(O)c4c(O)c(NC(=O)CN5CCCC5)cc(F)c4C[C@H]3C[C@@H]12	34.5%
